# Article PMC7862700, “An all-to-all approach to the identification of sequence-specific readers for epigenetic DNA modifications on cytosine”
# Columns and labels:
# Assay in all cases: DAPPL (digital affinity profiling via proximity ligation, sequencing); 10 mM Tris-HCl pH 7.5, 50 mM NaCl, 1 mM DTT, 4% glycerol, room temperature, 30 min; GST-TFs on glutathione beads, 16-mer random dsDNA library, 0.1% formaldehyde crosslink after washing; high values mean tight binding
# [1] = target: T1, FLI1 (Homo sapiens, UniProt Q01543 1-452); details: protein: recombinant; tags: N-terminal GST; dsDNA, one strand shown
# T1 sequence: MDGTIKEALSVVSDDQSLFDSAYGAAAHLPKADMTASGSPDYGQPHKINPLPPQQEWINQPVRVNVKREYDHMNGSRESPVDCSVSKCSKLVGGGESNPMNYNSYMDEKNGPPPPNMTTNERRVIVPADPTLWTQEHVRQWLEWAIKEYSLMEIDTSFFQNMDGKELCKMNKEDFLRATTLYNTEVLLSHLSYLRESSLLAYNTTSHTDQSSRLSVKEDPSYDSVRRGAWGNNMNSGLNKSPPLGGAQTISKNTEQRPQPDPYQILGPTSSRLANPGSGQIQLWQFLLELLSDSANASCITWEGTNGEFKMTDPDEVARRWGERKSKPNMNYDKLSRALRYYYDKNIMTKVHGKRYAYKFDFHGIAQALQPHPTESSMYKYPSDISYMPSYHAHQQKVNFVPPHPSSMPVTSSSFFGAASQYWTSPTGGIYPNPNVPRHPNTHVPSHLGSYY
# In short: (§1)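 Binding signal is given per hexamer as its read frequency for a factor divided by its frequency in the tag-only sample. GST-fused human transcription factors were expressed in yeast, captured on glutathione beads, barcoded with DNA and pooled with that sample, then incubated with 200 nmole of a 16-mer random double-stranded DNA library in Tris/NaCl/DTT/glycerol buffer for 30 min at room temperature. The pools were then washed, crosslinked, proximity-ligated, amplified by PCR and sequenced on an Illumina NextSeq500.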
# [2] = target: T2, ELK1 (Homo sapiens, UniProt P19419 1-428); details: protein: recombinant; tags: N-terminal GST; dsDNA, one strand shown
# T2 sequence: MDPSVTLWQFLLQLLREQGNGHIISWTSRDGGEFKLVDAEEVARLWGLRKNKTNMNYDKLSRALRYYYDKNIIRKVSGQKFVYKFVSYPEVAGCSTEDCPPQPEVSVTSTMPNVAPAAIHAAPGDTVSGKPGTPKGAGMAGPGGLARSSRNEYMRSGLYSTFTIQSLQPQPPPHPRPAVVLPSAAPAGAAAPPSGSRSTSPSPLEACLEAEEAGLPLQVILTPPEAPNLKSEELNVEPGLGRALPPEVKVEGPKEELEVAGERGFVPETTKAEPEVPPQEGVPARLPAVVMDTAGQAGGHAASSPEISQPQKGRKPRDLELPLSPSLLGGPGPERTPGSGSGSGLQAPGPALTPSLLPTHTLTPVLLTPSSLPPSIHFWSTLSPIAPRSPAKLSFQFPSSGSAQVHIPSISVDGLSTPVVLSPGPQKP
# In short: as §1
# [3] = target: T3, GABPA (Homo sapiens, UniProt Q06546 1-454); details: protein: recombinant; tags: N-terminal GST; dsDNA, one strand shown
# T3 sequence: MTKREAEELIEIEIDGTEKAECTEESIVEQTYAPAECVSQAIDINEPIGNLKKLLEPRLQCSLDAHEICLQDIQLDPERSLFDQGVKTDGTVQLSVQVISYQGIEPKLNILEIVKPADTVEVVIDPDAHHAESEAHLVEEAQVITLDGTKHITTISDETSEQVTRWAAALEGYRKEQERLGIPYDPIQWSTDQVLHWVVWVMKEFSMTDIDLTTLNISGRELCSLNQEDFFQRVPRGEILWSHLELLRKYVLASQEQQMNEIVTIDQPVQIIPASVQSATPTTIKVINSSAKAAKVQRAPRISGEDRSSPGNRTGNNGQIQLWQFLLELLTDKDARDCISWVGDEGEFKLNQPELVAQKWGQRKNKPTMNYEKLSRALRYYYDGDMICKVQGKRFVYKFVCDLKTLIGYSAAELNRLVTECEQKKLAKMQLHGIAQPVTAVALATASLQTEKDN
# In short: as §1
# [4] = target: T4, ERG (Homo sapiens, UniProt P11308 1-479); details: protein: recombinant; tags: N-terminal GST; dsDNA, one strand shown
# T4 sequence: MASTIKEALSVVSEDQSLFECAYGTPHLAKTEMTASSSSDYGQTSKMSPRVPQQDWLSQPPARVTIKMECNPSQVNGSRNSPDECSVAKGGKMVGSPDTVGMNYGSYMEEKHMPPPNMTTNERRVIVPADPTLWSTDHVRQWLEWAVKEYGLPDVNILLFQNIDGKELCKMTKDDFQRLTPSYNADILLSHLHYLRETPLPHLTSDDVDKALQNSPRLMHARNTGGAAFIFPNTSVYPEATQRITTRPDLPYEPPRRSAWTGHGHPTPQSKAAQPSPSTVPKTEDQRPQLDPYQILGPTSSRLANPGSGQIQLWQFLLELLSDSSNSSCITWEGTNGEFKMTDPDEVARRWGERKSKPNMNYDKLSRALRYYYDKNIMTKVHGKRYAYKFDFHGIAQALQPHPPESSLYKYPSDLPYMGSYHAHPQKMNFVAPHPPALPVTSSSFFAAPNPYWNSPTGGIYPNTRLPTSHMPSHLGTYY
# In short: as §1
# [5] = target: ELF1 (Homo sapiens, UniProt P32519 1-619); details: protein: recombinant; tags: N-terminal GST; dsDNA, one strand shown
# Chain of ELF1 (P32519 whole entry): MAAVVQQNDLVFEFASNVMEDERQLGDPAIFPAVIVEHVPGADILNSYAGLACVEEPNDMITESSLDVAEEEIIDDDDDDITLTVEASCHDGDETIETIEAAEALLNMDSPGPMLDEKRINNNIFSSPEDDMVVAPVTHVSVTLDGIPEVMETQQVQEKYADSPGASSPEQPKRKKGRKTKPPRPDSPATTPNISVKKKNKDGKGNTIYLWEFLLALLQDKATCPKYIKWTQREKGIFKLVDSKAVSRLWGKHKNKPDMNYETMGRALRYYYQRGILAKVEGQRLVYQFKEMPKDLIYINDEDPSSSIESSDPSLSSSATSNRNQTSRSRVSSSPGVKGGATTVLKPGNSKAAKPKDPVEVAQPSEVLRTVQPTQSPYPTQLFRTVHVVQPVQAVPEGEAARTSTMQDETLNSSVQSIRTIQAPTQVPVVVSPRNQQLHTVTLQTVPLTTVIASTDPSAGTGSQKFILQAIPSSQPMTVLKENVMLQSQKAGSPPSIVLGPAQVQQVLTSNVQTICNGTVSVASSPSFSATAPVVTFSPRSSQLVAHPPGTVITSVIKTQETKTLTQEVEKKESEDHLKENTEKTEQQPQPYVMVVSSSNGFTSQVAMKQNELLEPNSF
# In short: as §1
# [6] = target: T5, EHF (Homo sapiens, UniProt Q9NZC4 1-300); details: protein: recombinant; tags: N-terminal GST; dsDNA, one strand shown
# T5 sequence: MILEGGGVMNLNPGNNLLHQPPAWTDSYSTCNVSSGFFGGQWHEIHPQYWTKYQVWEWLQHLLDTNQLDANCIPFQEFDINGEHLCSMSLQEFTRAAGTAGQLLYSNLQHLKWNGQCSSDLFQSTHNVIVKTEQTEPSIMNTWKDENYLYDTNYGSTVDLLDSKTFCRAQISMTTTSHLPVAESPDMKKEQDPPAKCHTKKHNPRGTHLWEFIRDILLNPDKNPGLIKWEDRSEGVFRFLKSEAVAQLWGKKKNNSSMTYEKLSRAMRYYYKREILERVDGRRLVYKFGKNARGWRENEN
# In short: as §1
# [7] = target: SPI1 (Homo sapiens, UniProt P17947 1-270); details: protein: recombinant; tags: N-terminal GST; dsDNA, one strand shown
# In short: as §1
# [8] = target: SPIB (Homo sapiens, UniProt Q01892 1-262); details: protein: recombinant; tags: N-terminal GST; dsDNA, one strand shown
# Chain of SPIB (Q01892 whole entry): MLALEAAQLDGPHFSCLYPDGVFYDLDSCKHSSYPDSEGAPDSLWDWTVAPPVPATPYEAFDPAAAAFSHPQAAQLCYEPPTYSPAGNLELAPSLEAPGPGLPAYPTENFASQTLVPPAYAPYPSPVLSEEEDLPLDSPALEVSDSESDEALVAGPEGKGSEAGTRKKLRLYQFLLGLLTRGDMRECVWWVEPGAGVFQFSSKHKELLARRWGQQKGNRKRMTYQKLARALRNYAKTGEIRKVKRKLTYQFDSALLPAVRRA
# In short: as §1
# [9] = target: T6, ELK3 (Homo sapiens, UniProt P41970 1-407); details: protein: recombinant; tags: N-terminal GST; dsDNA, one strand shown
# T6 sequence: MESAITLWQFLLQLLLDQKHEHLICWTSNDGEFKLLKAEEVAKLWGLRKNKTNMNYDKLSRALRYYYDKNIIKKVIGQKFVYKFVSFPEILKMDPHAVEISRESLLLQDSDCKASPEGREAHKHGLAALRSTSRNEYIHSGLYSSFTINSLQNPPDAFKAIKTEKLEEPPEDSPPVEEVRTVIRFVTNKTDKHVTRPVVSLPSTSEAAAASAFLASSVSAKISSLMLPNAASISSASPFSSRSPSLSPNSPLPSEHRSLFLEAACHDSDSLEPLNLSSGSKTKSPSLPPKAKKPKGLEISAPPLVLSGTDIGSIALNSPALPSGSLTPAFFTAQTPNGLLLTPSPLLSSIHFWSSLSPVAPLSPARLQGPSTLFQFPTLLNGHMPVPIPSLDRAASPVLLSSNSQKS
# In short: as §1
# [10] = target: T7, FEV (Homo sapiens, UniProt Q99581 1-238); details: protein: recombinant; tags: N-terminal GST; dsDNA, one strand shown
# T7 sequence: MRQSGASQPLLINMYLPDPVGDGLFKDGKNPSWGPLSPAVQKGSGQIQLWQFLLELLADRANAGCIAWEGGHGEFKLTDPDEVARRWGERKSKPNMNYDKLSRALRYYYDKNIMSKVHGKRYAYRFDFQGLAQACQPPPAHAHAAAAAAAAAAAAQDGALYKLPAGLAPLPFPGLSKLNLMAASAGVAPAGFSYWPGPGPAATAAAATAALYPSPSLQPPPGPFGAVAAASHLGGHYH
# In short: as §1
# [11] = target: ETV5 (Homo sapiens, UniProt P41161 1-510); details: protein: recombinant; tags: N-terminal GST; dsDNA, one strand shown
# Chain of ETV5 (P41161 whole entry): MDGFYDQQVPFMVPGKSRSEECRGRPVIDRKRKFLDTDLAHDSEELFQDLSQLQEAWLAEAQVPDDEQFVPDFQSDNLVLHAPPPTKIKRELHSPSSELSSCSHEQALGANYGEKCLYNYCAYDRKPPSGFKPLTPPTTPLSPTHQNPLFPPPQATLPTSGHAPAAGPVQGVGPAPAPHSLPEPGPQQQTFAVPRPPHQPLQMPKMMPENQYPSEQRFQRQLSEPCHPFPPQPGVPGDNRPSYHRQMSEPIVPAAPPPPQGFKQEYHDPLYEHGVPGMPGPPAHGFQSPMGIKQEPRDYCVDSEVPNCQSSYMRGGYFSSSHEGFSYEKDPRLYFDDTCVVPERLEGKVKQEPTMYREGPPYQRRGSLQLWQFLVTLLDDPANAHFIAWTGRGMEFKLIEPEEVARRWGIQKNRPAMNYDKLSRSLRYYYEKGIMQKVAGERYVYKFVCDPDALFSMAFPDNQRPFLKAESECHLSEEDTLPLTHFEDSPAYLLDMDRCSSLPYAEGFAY
# In short: as §1
# [12] = target: HSF1 (Homo sapiens, UniProt Q00613 1-529); details: protein: recombinant; tags: N-terminal GST; chain copies: 3; dsDNA, one strand shown
# Chain of HSF1 (Q00613 whole entry): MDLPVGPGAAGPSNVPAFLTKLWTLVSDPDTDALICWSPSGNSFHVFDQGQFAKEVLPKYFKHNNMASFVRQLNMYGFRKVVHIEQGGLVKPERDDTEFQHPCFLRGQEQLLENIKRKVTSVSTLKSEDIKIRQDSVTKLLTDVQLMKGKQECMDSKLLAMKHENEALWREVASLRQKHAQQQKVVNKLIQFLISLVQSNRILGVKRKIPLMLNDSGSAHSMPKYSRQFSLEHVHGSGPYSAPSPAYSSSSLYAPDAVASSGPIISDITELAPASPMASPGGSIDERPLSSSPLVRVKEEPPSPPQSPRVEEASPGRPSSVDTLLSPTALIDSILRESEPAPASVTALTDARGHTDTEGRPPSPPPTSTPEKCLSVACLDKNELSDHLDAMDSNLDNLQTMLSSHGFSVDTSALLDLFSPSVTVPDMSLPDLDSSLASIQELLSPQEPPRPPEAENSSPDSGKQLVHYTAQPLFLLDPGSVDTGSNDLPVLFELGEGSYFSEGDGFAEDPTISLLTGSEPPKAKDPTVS
# In short: as §1
# [13] = target: T8, SPIC (Homo sapiens, UniProt Q8N5J4 1-248); details: protein: recombinant; tags: N-terminal GST; dsDNA, one strand shown
# T8 sequence: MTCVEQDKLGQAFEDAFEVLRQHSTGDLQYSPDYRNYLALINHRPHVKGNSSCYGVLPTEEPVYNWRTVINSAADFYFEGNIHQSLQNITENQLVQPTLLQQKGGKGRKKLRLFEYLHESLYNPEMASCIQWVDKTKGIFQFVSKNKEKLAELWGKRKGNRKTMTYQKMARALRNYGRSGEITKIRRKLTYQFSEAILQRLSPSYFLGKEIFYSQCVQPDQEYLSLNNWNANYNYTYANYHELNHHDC
# In short: as §1
# [14] = target: ELF4 (Homo sapiens, UniProt Q99607 1-663); details: protein: recombinant; tags: N-terminal GST; dsDNA, one strand shown
# Chain of ELF4 (Q99607 whole entry): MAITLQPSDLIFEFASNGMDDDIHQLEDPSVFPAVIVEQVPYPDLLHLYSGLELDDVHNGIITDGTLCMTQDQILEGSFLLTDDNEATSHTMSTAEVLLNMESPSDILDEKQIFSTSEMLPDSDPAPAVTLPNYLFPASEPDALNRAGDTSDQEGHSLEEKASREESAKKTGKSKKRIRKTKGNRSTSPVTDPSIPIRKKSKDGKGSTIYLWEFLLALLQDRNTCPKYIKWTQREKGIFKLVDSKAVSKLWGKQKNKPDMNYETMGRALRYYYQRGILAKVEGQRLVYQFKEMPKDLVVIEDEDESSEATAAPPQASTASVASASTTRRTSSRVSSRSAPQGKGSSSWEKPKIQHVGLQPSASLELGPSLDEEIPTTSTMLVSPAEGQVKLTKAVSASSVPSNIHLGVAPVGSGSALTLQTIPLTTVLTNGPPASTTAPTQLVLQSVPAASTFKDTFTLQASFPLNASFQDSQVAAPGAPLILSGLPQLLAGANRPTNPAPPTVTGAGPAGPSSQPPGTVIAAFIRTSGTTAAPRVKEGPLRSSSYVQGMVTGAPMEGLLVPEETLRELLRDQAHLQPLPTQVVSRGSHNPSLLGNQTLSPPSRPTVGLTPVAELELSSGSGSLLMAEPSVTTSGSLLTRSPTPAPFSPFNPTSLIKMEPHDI
# In short: as §1
# [15] = target: T9, ELK4 (Homo sapiens, UniProt P28324-2 1-405); details: protein: recombinant; tags: N-terminal GST; dsDNA, one strand shown
# T9 sequence: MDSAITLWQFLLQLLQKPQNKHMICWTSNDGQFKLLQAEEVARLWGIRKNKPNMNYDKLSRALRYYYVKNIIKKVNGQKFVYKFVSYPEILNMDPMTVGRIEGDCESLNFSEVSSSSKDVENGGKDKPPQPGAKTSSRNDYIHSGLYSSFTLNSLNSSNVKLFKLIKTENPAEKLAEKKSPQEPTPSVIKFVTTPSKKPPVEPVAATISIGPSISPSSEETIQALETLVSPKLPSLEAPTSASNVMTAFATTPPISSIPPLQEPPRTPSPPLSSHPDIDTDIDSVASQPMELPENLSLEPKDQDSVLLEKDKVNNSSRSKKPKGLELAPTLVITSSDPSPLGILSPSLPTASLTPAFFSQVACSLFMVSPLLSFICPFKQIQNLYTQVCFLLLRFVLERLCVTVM
# In short: as §1
# [16] = target: T10, ETV2 (Homo sapiens, UniProt O00321 1-342); details: protein: recombinant; tags: N-terminal GST; dsDNA, one strand shown
# T10 sequence: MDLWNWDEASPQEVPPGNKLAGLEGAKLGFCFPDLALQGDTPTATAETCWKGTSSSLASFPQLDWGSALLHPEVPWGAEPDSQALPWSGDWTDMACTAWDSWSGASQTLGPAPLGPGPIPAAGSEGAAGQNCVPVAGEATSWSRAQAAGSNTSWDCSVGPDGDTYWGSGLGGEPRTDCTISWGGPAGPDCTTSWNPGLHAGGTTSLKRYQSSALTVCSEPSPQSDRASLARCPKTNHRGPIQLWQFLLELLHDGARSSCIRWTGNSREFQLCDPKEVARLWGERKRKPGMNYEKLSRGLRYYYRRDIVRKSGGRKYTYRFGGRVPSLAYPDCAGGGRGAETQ
# In short: as §1
# [17] = target: T11, ELF3 (Homo sapiens, UniProt P78545 1-371); details: protein: recombinant; tags: N-terminal GST; dsDNA, one strand shown
# T11 sequence: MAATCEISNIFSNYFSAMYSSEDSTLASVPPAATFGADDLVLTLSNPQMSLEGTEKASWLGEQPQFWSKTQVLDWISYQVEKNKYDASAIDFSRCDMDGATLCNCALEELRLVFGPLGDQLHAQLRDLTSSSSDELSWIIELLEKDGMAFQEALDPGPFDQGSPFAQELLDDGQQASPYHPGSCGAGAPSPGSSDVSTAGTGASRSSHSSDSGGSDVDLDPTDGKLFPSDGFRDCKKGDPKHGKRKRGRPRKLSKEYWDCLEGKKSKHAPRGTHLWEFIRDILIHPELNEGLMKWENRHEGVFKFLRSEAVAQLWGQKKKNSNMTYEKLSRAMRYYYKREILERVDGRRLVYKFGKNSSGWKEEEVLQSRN
# In short: as §1
# [18] = target: CRX (Homo sapiens, UniProt O43186 1-299); details: protein: recombinant; tags: N-terminal GST; dsDNA, one strand shown
# Chain of CRX (O43186 whole entry): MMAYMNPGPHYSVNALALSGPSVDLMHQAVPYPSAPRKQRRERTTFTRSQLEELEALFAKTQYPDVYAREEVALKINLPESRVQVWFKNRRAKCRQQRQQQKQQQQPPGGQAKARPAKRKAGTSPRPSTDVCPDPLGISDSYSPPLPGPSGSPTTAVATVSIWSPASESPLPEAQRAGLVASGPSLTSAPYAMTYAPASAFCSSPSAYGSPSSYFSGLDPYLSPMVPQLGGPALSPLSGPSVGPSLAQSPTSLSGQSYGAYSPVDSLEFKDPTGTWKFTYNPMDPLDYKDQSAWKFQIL
# In short: as §1
# [19] = target: ETV1 (Homo sapiens, UniProt P50549 1-477); details: protein: recombinant; tags: N-terminal GST; dsDNA, one strand shown
# Chain of ETV1 (P50549 whole entry): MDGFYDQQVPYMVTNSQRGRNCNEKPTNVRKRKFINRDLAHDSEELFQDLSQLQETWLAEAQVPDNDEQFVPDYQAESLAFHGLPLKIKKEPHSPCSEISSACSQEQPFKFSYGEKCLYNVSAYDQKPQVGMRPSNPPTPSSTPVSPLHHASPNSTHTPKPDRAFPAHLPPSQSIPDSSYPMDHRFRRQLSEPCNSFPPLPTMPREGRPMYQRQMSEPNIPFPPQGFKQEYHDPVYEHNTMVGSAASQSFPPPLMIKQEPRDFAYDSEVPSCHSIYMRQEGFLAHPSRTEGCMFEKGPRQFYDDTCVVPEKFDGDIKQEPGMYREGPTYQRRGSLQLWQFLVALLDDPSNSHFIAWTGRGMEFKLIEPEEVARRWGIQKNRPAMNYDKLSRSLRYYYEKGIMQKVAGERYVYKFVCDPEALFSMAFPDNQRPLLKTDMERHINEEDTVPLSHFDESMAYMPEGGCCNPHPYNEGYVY
# In short: as §1
sequence,measurement,setting,value
CCTATA,binding signal,[1],"1.35 fold enrichment (6-mer frequency, TF over GST control)"
same,binding signal,[2],"1.29 fold enrichment (6-mer frequency, TF over GST control)"
same,binding signal,[3],"1.42 fold enrichment (6-mer frequency, TF over GST control)"
same,binding signal,[4],"1.3 fold enrichment (6-mer frequency, TF over GST control)"
same,binding signal,[5],"1.39 fold enrichment (6-mer frequency, TF over GST control)"
same,binding signal,[6],"1.28 fold enrichment (6-mer frequency, TF over GST control)"
same,binding signal,[7],"1.28 fold enrichment (6-mer frequency, TF over GST control)"
same,binding signal,[8],"1.34 fold enrichment (6-mer frequency, TF over GST control)"
same,binding signal,[9],"1.32 fold enrichment (6-mer frequency, TF over GST control)"
same,binding signal,[10],"1.33 fold enrichment (6-mer frequency, TF over GST control)"
same,binding signal,[11],"1.31 fold enrichment (6-mer frequency, TF over GST control)"
same,binding signal,[12],"1.16 fold enrichment (6-mer frequency, TF over GST control)"
same,binding signal,[13],"1.35 fold enrichment (6-mer frequency, TF over GST control)"
same,binding signal,[14],"1.29 fold enrichment (6-mer frequency, TF over GST control)"
same,binding signal,[15],"1.4 fold enrichment (6-mer frequency, TF over GST control)"
same,binding signal,[16],"1.43 fold enrichment (6-mer frequency, TF over GST control)"
same,binding signal,[17],"1.15 fold enrichment (6-mer frequency, TF over GST control)"
same,binding signal,[18],"1.34 fold enrichment (6-mer frequency, TF over GST control)"
same,binding signal,[19],"1.29 fold enrichment (6-mer frequency, TF over GST control)"
